Data from PubChem BioAssay AID1508600 (Functional Genomics Laboratory (NCATS/FGL), 2020).
The campaign covered roughly 53,000 sequences. About 3,700 (7%) were called active.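 Rule for the calls: active = gene knockdowns whose robust z-score for IL-1 alpha signal is at least 2 or at most -2, so actives lie on both sides; inactive = the rest.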 The entries come from a sample that favours actives as a whole.

Test: Components of the Cytosolic LPS Sensing Pathway: Gene Identification via Genome-wide siRNA Screen;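 note: robust z of the log signal after scaling to non-targeting control siRNA wells of the plate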
Conditions: RAW264.7 macrophages, IL-1a HTRF, actives lie on both sides, screened at 100 nM (by protocol), cells primed 5 h with Pam3CSK4 first
Outline: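 Mouse macrophage line RAW264.7 is transfected with siRNA (100 nM final), grown 48h, primed with TLR ligand Pam3CSK4 5 h and given intracellular LipidA 24 h. IL-1a in supernatant is read by HTRF and viability by luminescence.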

Row | Sequence | z-score
1 | CGUAAAACUCUUAGGCAUGTT against Npm1 | 1.13 (inactive)
2 | CCAACAAAAACGUACUUUGTT against 9530091C08Rik | 1.24 (inactive)
3 | UUUCGAGCUGAUCCAUGAGTT against Tbata | 1.19 (inactive)
4 | GGUUGAACAUAAGCACAAUTT against Cdkn2aip | -0.42 (inactive)
5 | GGAAUGGGAUAGAUUUGUUTT against Ung | 2.51 (active)
6 | GCCUGUAUAGAUGCUAUUCTT against Setd1a | -0.894 (inactive)
7 | GGGAAAAGUGACUAGGCUUTT against Ngb | -0.331 (inactive)
8 | CCUACCACAACAUGUAUCCTT against S100a11 | 2.25 (active)
9 | GGCUUAAUGUUGCUUCAGATT against Aven | -0.959 (inactive)
10 | GGCUUUCCUUCGGAAGAAUTT against Abca14 | -1.15 (inactive)
11 | GGAGGCAUUCGCAUAGACGTT against Tra2a | 1.68 (inactive)
12 | CGAUUUCCUUGGCACCAAUTT against Arhgap1 | -0.675 (inactive)
13 | GGGAUGCUGUAGAUGGAAUTT against Olfr978 | 0.0466 (inactive)
14 | GGCUCACAAGGAAGAGAUCTT against Cstad | -0.29 (inactive)
15 | CCUAUGAGUCUUACGUGAATT against Cyp4x1 | 0.693 (inactive)
16 | GCGGCAAGUGGACUUUUCATT against Dlc1 | -1.09 (inactive)
17 | GGGUCUCUAAGUGCUCCGUTT against Sfxn2 | 0.433 (inactive)
18 | GGAUUGGUUUAGUCAAUAATT against Psmc4 | -2.03 (active)
19 | CCACUGUCCCUAAGGUACUTT against Olfr161 | -0.292 (inactive)
20 | GGGUGUUGAAAGACUUUUATT against Tnks | -0.122 (inactive)
21 | GCUGUGUAUGUAUUUCAUGTT against Rnf128 | 0.549 (inactive)
22 | CCCUAUGAGCAAAUCACAUTT against Ppp3cc | -0.499 (inactive)

Row | Sequence | z-score
23 | GGAGAUAAUAAUGAAGUCGTT against Sec11c | 0.353 (inactive)
24 | GGAUUCUCCUUUACCUUUGTT against B930095G15Rik | 0.0151 (inactive)
25 | GGAUGGGAUGAAAAUUGAATT against Papolg | -0.566 (inactive)
26 | CCAGAUUCGAAUAUCUAAGTT against Mrps30 | 0.935 (inactive)
27 | GGGAGAUCUCCAACACCAATT against Dipk1b | -1.02 (inactive)
28 | GGCAGUCAUUACCUAUCAGTT against Atp7b | -0.271 (inactive)
29 | CGAAAUCAGAACCUGGGAATT against Hacd3 | 2.73 (active)
30 | GCUGCUAUGAGAGAGUUUUTT against Serpind1 | 2.18 (active)
31 | GGGCCAAGUUCCGAAAGAATT against Dmbx1 | -0.443 (inactive)
32 | GGCUACUUCUGUACUAGGATT against Gclc | -1.05 (inactive)
33 | CCGAAUAUCGAGUUCCCAATT against Ceacam20 | -0.0196 (inactive)
34 | GGAACCAGUGCUGCAUUUATT against Defb41 | -2.05 (active)
35 | GCGAUGCUGGCAAGUAUGUTT against Robo1 | 0.45 (inactive)
36 | CCUAGAUUCGGACAAGGAUTT against Kctd5 | -0.424 (inactive)
37 | GGGAGUAUUACCUCCUUCATT against Igbp1b | 0.00303 (inactive)
38 | GGAGAAGCAUUAUUUUGAATT against Myb | 0.798 (inactive)
39 | GGAAAGAAAUGAAUCAGUATT against Rnf216 | 0.882 (inactive)
40 | GGCUUUGUGGACUUAAUUATT against Cyb5r2 | -1 (inactive)
41 | GCUCAUACCUAUCUCAAGGTT against Tnfsf9 | 0.365 (inactive)
42 | GGGUUUAUGUUGCCGACUCTT against Setd7 | 2.04 (active)
43 | GGCUUUCAGAGUUAACAAATT against Ptpn4 | -0.727 (inactive)
44 | GGAACAAGGAAGUUACAGGTT against Olfr30 | -1.06 (inactive)

Row | Sequence | z-score
45 | GGGAUGGAAACCCUGGAUCTT against Col3a1 | 0.438 (inactive)
46 | GGUGAAAUUGCUCAGAUAATT against Narf | 0.387 (inactive)
47 | GGAACUGAAAUUCAGUUGGTT against Azin1 | 0.218 (inactive)
48 | CCAAAAUAAGUGUGGUCAATT against Vstm2l | -0.623 (inactive)
49 | CGCUCCAUUGCUCAGUAUUTT against Vtn | 1.63 (inactive)
50 | GGAGCUGAGCAACAUCACATT against Il13 | -1.35 (inactive)
51 | GGAAUUGGCAUCCUUAAGCTT against Cops3 | 2.43 (active)
52 | GCAUGGAACAAGGUUGCUCTT against Pa2g4 | 1.84 (inactive)
53 | GGCAGAUAAAGAUGGAGCATT against Ndp | 3.69 (active)
54 | GCCACGACAACAAAUCCCATT against Lbr | -2.62 (active)
55 | GCAGGUACUAUUUGUGACGTT against Olfr30 | 1.07 (inactive)
56 | GGAAGAGGACCAAAGUGCUTT against Pnpla7 | 1.75 (inactive)
57 | GGUUUUUAGCCUGAGUGAGTT against Olfr688 | -1.8 (inactive)
58 | GCACUUGUGACUAUAAAGUTT against Celf2 | 0.262 (inactive)
59 | CCUAGACAAAGUUUCAAACTT against Xrcc4 | -0.662 (inactive)
60 | GCGAAGAGUCAAAUCCAUCTT against Dock8 | -1.93 (inactive)
61 | GGGAAUACGGAACCUUCUUTT against Olfr683 | 2.04 (active)
62 | GGAUACAUUGAGAAAGACUTT against Tor1aip2 | 2.43 (active)
63 | GGCUCAAGUAUGAGAAUGATT against Krt15 | -0.859 (inactive)
64 | GGAAGAGGUGAAUGAUAAATT against Bmi1 | 1.51 (inactive)
65 | GGCAAAGCUGUCUUAGAGGTT against Mettl23 | -1.35 (inactive)
66 | GCACGAAGAACCACACAAGTT against Sp110 | 2.37 (active)

Row | Sequence | z-score
67 | GCUUACAUUAAAGGAUAUGTT against Rab5c | 2.17 (active)
68 | CCCACAGCUCUGACAUUUUTT against Fbxo6 | -0.315 (inactive)
69 | CCUAGUAACUAUCUACCUCTT against Sval3 | 0.232 (inactive)
70 | GGGCAAAAGCUGUUACAAGTT against Ahrr | -0.0958 (inactive)
71 | GCAACUCAACCUCAACCAUTT against Lrrc8e | -0.597 (inactive)
72 | GCUUGAUAUAGUAUCCUUUTT against Prpf38b | -2.05 (active)
73 | GAAGUUCAAUGGAGAAGACTT against Arl2 | -0.825 (inactive)
74 | GGGUUUCCAGUACCUCAAUTT against Serpina6 | -1.28 (inactive)
75 | GGGCUUUAUUCAUCCACUCTT against 1700067P10Rik | 1.52 (inactive)
76 | GGGAUCAUAAAGAUAACUUTT against Fasn | 2.2 (active)
77 | CGAUGAGACCAACAUCUUUTT against Gpr162 | 0.476 (inactive)
78 | GGAUAGAGUUAAUGAAAAGTT against Poc5 | 0.827 (inactive)
79 | GGUUUUUCUAACUUUGGUCTT against Cdcp2 | -0.0176 (inactive)
80 | GGCAAACAUCUGUAUCUAUTT against Golph3 | -0.571 (inactive)
81 | AUCUUUCAGUCACACGACCTT against A730085E03Rik | -0.942 (inactive)
82 | CGACCUGAAAGAUUCGGAATT against Ppara | -1.04 (inactive)
83 | GGAGCUCCAUGACAUGUUUTT against Stx3 | -0.37 (inactive)
84 | GCUAAGACUCUUGAAUCAGTT against Zfp280d | 3.72 (active)
85 | GGAGUUGAGCAAGACCAAGTT against Ccdc102a | 0.628 (inactive)
86 | GCGGAAAUCUAAUUGCUUGTT against Kat5 | -0.0418 (inactive)
87 | GGUAAAUAGCUGUCUUGGCTT against Cerk | -0.622 (inactive)
88 | CGGGCUGAUUCAACUGGUGTT against Kif1b | 3.64 (active)

Row | Sequence | z-score
89 | GCUUGAUUGUCAGUUGGAATT against Tcp11 | -0.364 (inactive)
90 | CGAUAUCUUACUUCUUUUGTT against E030011O05Rik | 0.952 (inactive)
91 | GGGAGGAACAUCACCUCAGTT against Vmn2r123 | 0.327 (inactive)
92 | CCUUUUGAGAGCUCCAGAUTT against Ptrh1 | -0.273 (inactive)
93 | GCUAUUGGAGAUAUAAUGGTT against Ace | 1.58 (inactive)
94 | GCUAUUAAAAUAUGGGAAGTT against Olfr1314 | 1.28 (inactive)
95 | AUGCAAGAGGAACGUAUCATT against Olfr1181 | -0.572 (inactive)
96 | CCCUUAAUAAAGAAGGGACTT against Atg9a | 0.961 (inactive)
97 | GGCCAUUGAGUGCUCCUACTT against Dhcr7 | -0.113 (inactive)
98 | CCGAAGACUAGCUAAUUUUTT against Sult1c1 | 1.17 (inactive)
99 | GGACCUCAUCUACAGAAUGTT against Tssk1 | 0.878 (inactive)
100 | GGAAAGUGAAAGUUAGUUUTT against Cbx6 | 0.244 (inactive)
101 | CCUCACCAAACCUUGUUGATT against Cd300lg | -1.57 (inactive)
102 | GGUAUAAAGAACUCUGUCATT against Cep78 | -2.49 (active)
103 | CCUAAUUUCCUAGAUCUUCTT against Rtp1 | -0.439 (inactive)
104 | CGCAUCUGUUUCUUUUCCCTT against 1700029P11Rik | -2.22 (active)
105 | GGCAGUGAGAGUCACAAGATT against Cdipt | -1.74 (inactive)
106 | GCCACAUCGUAGACAAGUATT against Zfp41 | -2.71 (active)
107 | GGCAAUACGUAACAUGCCATT against Slc6a4 | -0.148 (inactive)
108 | CGACCCUACAGAGGACAUUTT against Pik3r6 | 0.135 (inactive)
